# Test results: ChEMBL document CHEMBL3988442, “University of Dundee, Small-Polar-MMV Screening Library” (2021)
# In all, about 48,000 compounds went through this assay and about 13,000 (27%) showed an effect of 50% or more. This is one part of the list.
# Test system: Wolbachia pipientis
# Assay: Anti-Wolbachia Cell-Based Screen
# Type: functional
# Set-up: scale not given: in the data most compounds retested in dose-response had high values
# Conditions: 5 µM
row,SMILES,Percent Effect [%]
1,COCCOCCNC(=O)C(C)Oc1ccccc1C(F)(F)F (configuration not stated),0.2325
2,COCCn1cncc1Cn1cccc(C(F)(F)F)c1=O,-5.803
3,CC(=O)N1CC2(CCN(C(=O)c3ccc4c(c3)OCCO4)CC2)C1,-3.523
4,CCc1ccc(C2COCCN2C(=O)Nc2ccc(C(N)=O)c(Cl)c2)o1 (configuration not stated),-0.9462
5,Cn1c(CCNc2nccnc2C#N)nc2ccc(F)cc21,-0.9847
6,N#Cc1ccccc1C(=O)NCCC1CN(Cc2ccco2)CCO1 (configuration not stated),86.72
7,COCC1CC2(CCN(S(=O)(=O)C3CC3)CC2)CN1c1ncccn1.O=C(O)C(F)(F)F (configuration not stated),-3.839
8,O=C(Cc1cccs1)N1CC(c2nc(-c3cnccn3)no2)C1,16.37
9,Cc1n[nH]c(C)c1CCC(=O)NCC1CCOc2ccccc2C1 (configuration not stated),-7.064
10,CNS(=O)(=O)c1ccc(C(=O)NC2CCc3nc(C)cn3C2)o1 (configuration not stated),-2.01
11,CNC(=O)[C@@H]1C[C@@H](N)CN1C(=O)CCSCc1ccccc1,-2.753
12,CC(C)c1nc(C2CCCN(C(=O)CN3CCCNC3=O)C2)no1 (configuration not stated),6.733
13,CC1CN(CC(=O)NCc2cccs2)CCN1c1nccs1 (configuration not stated),105.4
14,Cn1cncc1-c1nnc([C@H]2CCN(Cc3ccc(F)c(F)c3)C2)o1,-0.5491
15,CCc1nc2c(N3CCC4(CC3)CC(=O)N(CC(C)C)C4)ncnc2o1,-4.027
16,CN(Cc1cc(-c2ccncc2)no1)Cc1nccn1C,1.044
17,COC(=O)c1cc(OCC2CCC2)cc(C(=O)N[C@@H]2CNCC[C@H]2O)c1,8.764
18,CN(C)C(=O)[C@H]1C[C@@H]2CCN(Cc3ccoc3)C[C@@H]2O1.O=C(O)C(F)(F)F,113.2
19,Cc1cc(=O)[nH]c(CCNC(=O)C(c2ccc(F)cc2)N(C)C)n1 (configuration not stated),1.632
20,COc1cccc2c1OCC(C(=O)N1CCN(S(C)(=O)=O)CC1)C2 (configuration not stated),0.5994
21,CS(=O)(=O)Cc1nc(CCc2ccccc2)nn1-c1ccccn1,-12.46
22,O=C(CCc1cn[nH]c1)N1C[C@@H](CN2CCOCC2)C[C@H](CO)C1,10.13

row,SMILES,Percent Effect [%]
1,Cc1nccn1C1CCCN(C(=O)c2cccc(OCC(N)=O)c2)C1 (configuration not stated),92.13
2,CNc1nc(CN2C[C@@H](NC(C)=O)[C@H](c3ccc(C)o3)C2)cs1,0.1699
3,CCc1ncnc2c1CCN(C(=O)N1CCCC1)CC2,16.14
4,NC(=O)NCC(=O)N1CCCC(c2nccn2Cc2ccncc2)C1 (configuration not stated),-11.58
5,O=C(NCCNc1ncccn1)NCCc1c(F)cccc1F,4.613
6,Cc1ccc(CNC(=O)C2c3c(ncn3C(C)C)CCN2S(C)(=O)=O)o1 (configuration not stated),-24.24
7,Cc1occc1C(=O)N1C[C@H]2CCCC(OCc3cccnc3)[C@H]2C1.O=C(O)C(F)(F)F (some centres not stated),-5.108
8,COc1cc(Br)c(CNC2CCCNC2=O)cc1OC.Cl (configuration not stated),-7.392
9,CCS(=O)(=O)CC(=O)NC(c1ccccc1)C1CCCC1 (configuration not stated),90.5
10,CCC(Nc1nnnn1-c1ccccc1)C(=O)NCc1ccsc1 (configuration not stated),4.065
11,Cc1ccc(-c2ccnc(NC(C)c3ncc[nH]3)n2)c(C)n1 (configuration not stated),7.863
12,Cc1ccc2c(n1)N(Cc1csc(C)n1)CCN(C1CCOC1)C2.O=C(O)C(F)(F)F.O=C(O)C(F)(F)F (configuration not stated),9.97
13,Cc1ncc(CNC(=O)CCc2cccs2)c(C2CCCN2C)n1 (configuration not stated),135.8
14,Cc1ccc(C(=O)N2CC3(CCNCC3)c3cc(Cl)ccc32)cn1.O=C(O)C(F)(F)F.O=C(O)C(F)(F)F,107.7
15,CC(=O)NCC(=O)N1CCn2cc(CN3CCCCC3)nc2C1.O=C(O)C(F)(F)F,-3.049
16,O=C(O)C(F)(F)F.c1cncc(N2CCCC3(CCN(CC4CCCO4)CC3)C2)c1 (configuration not stated),83.5
17,Cc1noc(C)c1CN1C[C@@H]2CCCO[C@@H]2[C@H](Nc2ccccn2)C1.O=C(O)C(F)(F)F.O=C(O)C(F)(F)F,91.6
18,Cc1nc2cc(=O)[nH]n2c(C)c1CC(=O)NC(C)C,6.511
19,CCS(=O)(=O)NCCNc1cc(-n2cccc2)ncn1,9.537
20,Cc1cnc2n(c1=O)C(CC(=O)NCc1ccccc1Cl)CS2 (configuration not stated),121.9
21,CC(O)CN(Cc1cccc(C(=O)N(C)C)c1)c1ccccc1 (configuration not stated),9.156
22,CCCN(CC(=O)NC)C(=O)c1ccc(-c2nc(C)cs2)cc1,92.57

row,SMILES,Percent Effect [%]
1,Cc1cc(C)nc(C2CCN(c3ccncn3)C2)n1 (configuration not stated),136
2,CN(C)C(=O)[C@H]1CO[C@H]2CCN(c3ncc(F)cn3)C[C@H]2C1.O=C(O)C(F)(F)F,120.2
3,CC(=O)N1[C@H](Cn2cncn2)C[C@@H]2CN(S(C)(=O)=O)CC[C@@H]21,-6.775
4,O=C1CC[C@H]2CN(c3ncc(F)cn3)CC[C@H]2N1CCc1ccccn1,-8.563
5,CN1CCN(C(=O)CCCc2ccccn2)c2ccc(F)cc21,-53.44
6,c1ccc2c(c1)CC(CNCc1ccncc1)(N1CCCCC1)C2,-2.88
7,COC(=O)c1ccc(N(C)C2CCC2)nn1,-14.02
8,CCc1nncn1CCNC(=O)Nc1ccc2c(c1)CCCO2,-5.053
9,CCSc1ncc(-c2nccn2CCN(C)C)cn1,-18.01
10,O=C(CCc1cc2n(n1)CCCN(CCc1ccccc1)C2)NC1CC1,113.2
11,CC1(c2ccccc2)CCC(=O)N(CC2(N3CCOCC3)CCCC2)C1 (configuration not stated),-0.1352
12,Cc1noc(C)c1CN1CCN(CCN(C)C)c2ncccc2C1.O=C(O)C(F)(F)F.O=C(O)C(F)(F)F.O=C(O)C(F)(F)F,0.7067
13,CN(C)C(=O)c1ccccc1NC(=O)N[C@@H]1c2ccccc2C[C@@H]1O,-11.76
14,Cc1ccccc1C(=O)N1C[C@@H]2COC[C@]2(COCc2cccnc2)C1.O=C(O)C(F)(F)F,-1.339
15,Cc1c[nH]nc1C1CCN(C(=O)C2CCCC2)C1 (configuration not stated),108.3
16,Cc1ccc(S(=O)(=O)N2CCC(Cn3cc(C(C)(C)N)nn3)CC2)s1,-17.3
17,Cc1ccc(C(=O)N2CCN(C(=O)C(C)n3ccnc3)CC2)cc1F (configuration not stated),-10.24
18,CN1CCN(C2CCN(Cc3nc(-c4ccoc4)no3)CC2)C1=O,101.9
19,O=C1O[C@@H]2CN(Cc3cccc(F)c3)C[C@@H]2N1CCCN1CCOCC1,11.87
20,Cc1ncc2c(n1)CN(CC(=O)Nc1nncs1)CC2,10.92
21,Cc1cc(=O)c(C(=O)N2CCN(C)c3ccccc3C2)c[nH]1,106.1
22,Cc1cc(C2CCCN2C(=O)NCc2cccnc2N(C)C)on1 (configuration not stated),-7.167

row,SMILES,Percent Effect [%]
1,O=C(Nc1ccccn1)N(CCO)Cc1ccsc1,-7.906
2,Cc1cnn(CCNCc2csc(C)n2)c1,11.83
3,Cc1occc1C(=O)N1CCC2(CCC(=O)N(CC(N)=O)C2)CC1,0.6674
4,O=C(c1cccs1)N1CC[C@H]2C[C@@H](c3nnc(C4CC4)o3)O[C@@H]2C1,88.85
5,COC(=O)CCCn1ccnc1C(C)c1ccccc1 (configuration not stated),30.01
6,Cc1cc(C[C@@H]2CCC[C@H]2NCc2ccccc2C(F)(F)F)on1.O=C(O)CC(O)(CC(=O)O)C(=O)O,-4.697
7,Cc1csc(C2(NCc3nc(-c4ccco4)no3)CCCC2)n1,-16
8,CC(C)c1nnc2n1CC(CNCc1ccncc1)CC2 (configuration not stated),-13.6
9,Cc1nn(C)c(Cl)c1C1CCCN1Cc1ccccn1 (configuration not stated),85.99
10,COc1ccc2c(=O)n(CC3CCNC3)ccc2c1OC (configuration not stated),10.36
11,CCC(=O)N1CCC2(CC1)CC(Oc1ccccc1)CO2 (configuration not stated),-6.284
12,CN(C)CCN1CC2(CCCN(c3ncc(Cl)cc3F)C2)CCC1=O (configuration not stated),4.533
13,CCOc1c(Cl)cc(Cl)cc1CNCCCn1ccnc1,7.909
14,O=C(c1cnc(-c2ccccc2)nc1)N1CCOC2(CCCC2)C1,-7.447
15,Cc1ccc(S(=O)(=O)NCc2[nH]ncc2Br)cc1F,-12.16
16,CCC(Nc1nccc(C2CCCC2)n1)c1ccccn1 (configuration not stated),15.43
17,CCN(CC)Cc1cn2c(n1)CN(C1CCOC1)CC2.O=C(O)C(F)(F)F.O=C(O)C(F)(F)F (configuration not stated),96.5
18,Cc1noc(CCCC(=O)N(CC2CCOC2)C2CC2)n1 (configuration not stated),-3.8
19,Cc1ncc(CN(C)C)c(C2CCCN2c2ncccn2)n1 (configuration not stated),117.1
20,O=C(O)C(F)(F)F.O=C(c1ncccn1)N1C[C@H]2CCC[C@@]2(COCc2cccnc2)C1,0.3809
21,O=C(NCc1cccnc1)NCC(O)c1ccccc1C(F)(F)F (configuration not stated),-3.866
22,CCN(CC)c1nc(C)cc(C(=O)Nc2ccc(Br)cc2)n1,134.8

row,SMILES,Percent Effect [%]
1,CCc1ccccc1CNC(=O)CNC(=O)C(C)(C)C,-5.244
2,O=C(NC[C@H]1OC[C@@H](NC2CCCCC2)[C@@H]1O)c1cccs1,2.272
3,Cn1c(-c2ccccc2Cl)nc2cc(C(=O)NCC3(CO)CC3)cnc21,10.87
4,Nc1nccc(N2CCNC(C(=O)NCc3ccccn3)C2)n1 (configuration not stated),-0.8592
5,Cc1ccc(S(C)(=O)=O)cc1C(=O)NS(C)(=O)=O,-9.422
6,CCOc1ccc(CC(CNC(=O)c2sccc2C)C(N)=O)cc1 (configuration not stated),1.626
7,CC(C)c1ccc(/C=C/CC(=O)NC2CCS(=O)(=O)CC2)cc1,-29.94
8,CCN(CC)CC[C@H]1CN(C(=O)C(C)(C)C)CC[C@H]1CC(=O)O,-8.739
9,COc1ccc(C[C@H]2CN(Cc3ccoc3)CC[C@H]2OC)cc1.O=C(O)C(F)(F)F,63.46
10,Cc1cccc(CN2CC3(CCN(Cc4ccoc4)CC3)OCC2=O)n1.O=C(O)C(F)(F)F.O=C(O)C(F)(F)F,122.8
11,COc1ccc(OC)c(C2CCN(Cc3nc(C)n4ccccc34)C2)c1 (configuration not stated),11.21
12,Cc1noc(C)c1CCC(=O)N[C@@H]1CC[C@@H](Oc2cccnc2)[C@@H]1O,106.7
13,CN(Cc1cccc(C(=O)Nc2ccnn2C)c1)CC1(C)COC1,30.85
14,O=C(c1cc(C2CC2)[nH]n1)N1CCCN(c2nccs2)CC1,-25.45
15,Cn1ccnc1CN1C[C@@H](F)[C@@H](OCc2nc3cnccc3[nH]2)C1,4.118
16,Cc1nc(C2CCN(C(=O)c3ccnn3C)CC2)c2sccn12,90.51
17,CCN(CC)CC1CN(Cc2cccc(C#N)c2)Cc2nccn2C1.O=C(O)C(F)(F)F.O=C(O)C(F)(F)F (configuration not stated),268.5
18,Cc1ccc2nc(CNCCCOc3ccccc3)cc(O)c2c1 [UCSF924],-20.67
19,O=C(CCCc1nc2ccccc2[nH]1)N1CCCC(n2cccn2)C1 (configuration not stated),-6.233
